# Results from PubChem BioAssay.
# The source made the active and inactive calls.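 How the source made its calls, unless noted: active means visually confirmed hit in the image check and inhibition above 20%; inconclusive means visually confirmed hit but inhibition not above 20%; inactive means no visual hit in the image check.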
# Assays:
# [1] = inhibitors of TNFa-induced NFkB p65 translocation, primary screen, imaging, HUVEC, MLSMR starter and 10KST1 sets (AID 438;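 active means inhibition above 20% together with a positive visual image hit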;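 further: compound added about 3h40 before a 20 min TNFalpha stimulation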;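 on inhibition: signal is the nuclear over cytoplasmic p65 intensity ratio per well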); settings: HUVEC TNFa-induced p65 nuclear translocation; cell count: measured here: nuclei count (cytotoxicity indicator), at 2.08 µM; inhibition: at 2 µM, stronger effect = higher value, 0% TNFa-plus-vehicle, 100% no-TNFa wells
# [2] = inhibitors of mutant huntingtin aggregation, primary screen, imaging, exon1htt(103Q)mCFP cells, high-content imaging (AID 483;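 active means visual image review flags a hit and inhibition of aggregation exceeds 20%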;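 further: compound exposure lasted 3 days before fixation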;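 on nuclei count: percent of the per-plate median nuclei count of sample wells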); settings: exon1htt(103Q)mCFP cell line, aggregate imaging, at 2 µM; inhibition of aggregation: stronger effect = higher value; nuclei count: measured here: cell count, toxicity
# [3] = inhibitors of E-selectin induction by TNFa, primary screen, imaging, HUVEC, immunofluorescence, MLSMR starter and 10KST1 sets (AID 487); settings: HUVEC TNFalpha-induced E-selectin immunofluorescence imaging, at 2 µM; inhibition: stronger effect = higher value; nuclei count: measured here: cell number, toxicity;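 on inhibition: signal is fraction of cell area covered by stained E-selectin grains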;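 on nuclei count: 100% = median nuclei count of all wells on the same plate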
# [4] = biological target: Voltage-gated potassium channel subunit beta-2 (Rattus norvegicus) (UniProt P62483); test: KvBeta enzyme negative modulators, primary screen, biochemical, NADPH fluorescence (AID 622;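 active means fluorescence slope higher than the sample average by over 3 SD, cut at about -0.22 in these data, passing the limit was not always enough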;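 further: slope of raw intensity against log time taken from 70 to 1610 s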); settings: recombinant KvBeta, 4-cyanobenzaldehyde reduction, at 10 µM, stronger effect = higher value
# Sequence of Voltage-gated potassium channel subunit beta-2 (Rattus norvegicus) (P62483 whole entry, looked up): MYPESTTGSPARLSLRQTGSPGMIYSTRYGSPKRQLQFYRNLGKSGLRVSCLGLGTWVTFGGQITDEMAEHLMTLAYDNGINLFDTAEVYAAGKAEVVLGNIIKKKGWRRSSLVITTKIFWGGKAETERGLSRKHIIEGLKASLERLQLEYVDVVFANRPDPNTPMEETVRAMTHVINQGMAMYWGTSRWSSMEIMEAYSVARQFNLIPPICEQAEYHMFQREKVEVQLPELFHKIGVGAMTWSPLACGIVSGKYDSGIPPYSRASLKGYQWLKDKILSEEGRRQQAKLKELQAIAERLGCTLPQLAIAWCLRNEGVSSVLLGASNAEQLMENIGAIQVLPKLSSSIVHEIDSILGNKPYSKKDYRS
# [5] = biological target: Voltage-gated potassium channel subunit beta-2 (Rattus norvegicus) (UniProt P62483); test: KvBeta positive modulators, primary screen, biochemical, NADPH fluorescence (AID 623;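 active means NADPH fluorescence slope more negative than the mean of all samples by about 3 SD, 99.7% confidence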;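 further: fluorescence intensity change per second fitted from 20 to 320 s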); settings: Recombinant KvBeta, NADPH fluorescence decrease slope, 10 min; at 10 µM; stronger effect = lower value
# [6] = biological target: Alpha-2C adrenergic receptor (Homo sapiens) (UniProt P18825); test: modulators of alpha2C/GIRK thallium flux, primary screen, cell-based, HEK293 alpha2C/GIRK1/2 (AID 624;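 active means fluorescence slope after compound addition differing from the mean of all screened samples at 99.7% confidence, in either direction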;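 further: slope of fluorescence ratio to pre-addition baseline per second over 15 to 24 s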); settings: thallium flux BTC fluorescence, at 10 µM, actives lie on both sides
# Sequence of Alpha-2C adrenergic receptor (Homo sapiens) (P18825 whole entry, looked up): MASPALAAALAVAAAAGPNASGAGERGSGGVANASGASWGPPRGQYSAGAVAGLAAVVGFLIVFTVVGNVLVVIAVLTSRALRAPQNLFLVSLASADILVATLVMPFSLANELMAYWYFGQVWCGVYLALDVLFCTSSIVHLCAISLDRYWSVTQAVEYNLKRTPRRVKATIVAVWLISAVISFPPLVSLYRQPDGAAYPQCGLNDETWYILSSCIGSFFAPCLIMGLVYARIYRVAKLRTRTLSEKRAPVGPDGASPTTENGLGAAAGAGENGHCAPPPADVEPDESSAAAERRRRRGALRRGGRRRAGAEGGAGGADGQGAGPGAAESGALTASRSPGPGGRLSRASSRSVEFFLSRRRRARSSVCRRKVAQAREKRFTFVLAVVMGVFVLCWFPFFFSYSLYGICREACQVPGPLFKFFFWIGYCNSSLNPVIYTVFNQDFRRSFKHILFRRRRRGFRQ
# [7] = inhibitors of Sendai virus-induced IRF3 signaling, primary screen, TLR/RLR signaling modifier project, cell-based, Sendai virus stimulus, luciferase, 10K MLSCN set (AID 602276;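 active means inhibition at or above 50% at 10 µM; inactive means inhibition below 50%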;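 further: firefly luciferase from ISG56 promoter only with Renilla not read in this screen; 0% = Sendai virus plus DMSO and 100% = medium plus DMSO without virus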); settings: HEK293 RL24 IRF3 luciferase reporter, at 10 µM, stronger effect = higher value
# [8] = inhibitors of poly I:C-induced TLR3 signaling, primary screen, cell-based, poly I:C stimulus, luciferase, 10K MLSCN set (AID 602277;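 active means inhibition of the reporter signal at or above 50%; inactive means inhibition below 50%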); settings: HEK293-TLR3 RL24 IRF3 luciferase reporter, at 10 µM, stronger effect = higher value
SMILES,cell count [1],inhibition [1],inhibition of aggregation [2],nuclei count [2],inhibition [3],nuclei count [3],fluorescence slope [4],NADPH fluorescence slope [5],slope [6],inhibition [7],inhibition [8]
C(=C\c1ccccc1)/CN1CCN(Cc2ccc3c(c2)OCCO3)CC1,435,0.5% (inactive),2% (inactive),104%,-26.4% (inactive),120%,-0.442 (inactive),2e-05 (inactive),0.00636 (inactive),14% (inactive),19.9% (inactive)
COc1cc(C(O)c2nc3ccccc3n2C)cc(OC)c1OC (stereo not drawn),384,25.8% (active),21.2% (inactive),81.3%,-13.7% (inactive),108%,-0.453 (inactive),-2.3e-05 (inactive),0.00191 (inactive),2.58% (inactive),18.3% (inactive)
COc1ccc(-c2nc(CSCC(=O)NCc3ccc4c(c3)OCO4)c(C)o2)cc1OC,477,-3.3% (inactive),16.1% (inactive),104%,-83% (inactive),114%,-0.43 (inactive),-5.4e-05 (inactive),0.00553 (inactive),9.89% (inactive),20.1% (inactive)
Cc1ccc2c(C)nc(NC3=NCN(C(C)C)CN3)nc2c1,604,4.7% (inactive),5.5% (inactive),93.5%,-33.7% (inactive),125%,-0.543 (inactive),1.2e-05 (inactive),0.0049 (inactive),11.3% (inactive),14.9% (inactive)
O=C1c2ccccc2C(=O)N1CC(O)Cn1nnc2ccccc21 (stereo not drawn),480,-22.3% (inactive),-0.2% (inactive),116%,-47.9% (inactive),99.5%,-0.521 (inactive),-4.1e-05 (inactive),0.00496 (inactive),3.12% (inactive),4.4% (inactive)
Cc1ccc(-n2nnnc2SCC(=O)c2cc(C)n(-c3cc(C)on3)c2C)cc1,844,-12.4% (inactive),-7.8% (inactive),101%,-36.4% (inactive),106%,-0.595 (inactive),8.7e-07 (inactive),0.00585 (inactive),12.6% (inactive),18.7% (inactive)
CSc1nc(C)c(C(=O)Nc2ccccc2)c(C)c1C#N,761,-11.2% (inactive),-5.9% (inactive),103%,-40.9% (inactive),118%,-0.483 (inactive),-2.5e-05 (inactive),0.00491 (inactive),16.8% (inactive),18.5% (inactive)
O=S(=O)(c1ccccc1)N1CCN(S(=O)(=O)c2ccccc2)C1,281,5.1% (inactive),-0.4% (inactive),95%,-60.7% (inactive),96.4%,-0.337 (inactive),-5.3e-05 (inactive),0.00677 (inactive),10.4% (inactive),13.2% (inactive)
Cc1cc(C)c(S(=O)(=O)Nc2cccnc2)c(C)c1,610,-4.7% (inactive),-11.3% (inactive),119%,-20.4% (inactive),113%,-0.614 (inactive),-5.3e-05 (inactive),0.00327 (inactive),17.2% (inactive),15.7% (inactive)
COc1cccc(-c2nc(CSCC(=O)N3CCc4ccccc43)c(C)o2)c1,326,8.5% (inactive),-5.9% (inactive),108%,22.5% (inactive),108%,-0.432 (inactive),2.9e-06 (inactive),0.00374 (inactive),-10.3% (inactive),-34.4% (inactive)
O=C1CCCC2=C1C(c1cccc(Br)c1)n1nc(-c3ccco3)nc1N2 (stereo not drawn),568,-1.5% (inactive),-10.2% (inactive),100%,11.1% (inactive),109%,-0.523 (inactive),-2.2e-05 (inactive),0.00646 (inactive),9.76% (inactive),24.2% (inactive)
O=C(CSc1nc2ccsc2c(=O)n1NC(=O)c1ccccc1)Nc1nccs1,414,3.2% (inactive),4% (inactive),98.2%,-134% (inactive),101%,-0.342 (inactive),-7e-06 (inactive),0.00492 (inactive),-7.17% (inactive),0.179% (inactive)
CCn1c(=O)c(=O)[nH]c2cc(C(=O)N3CCN(c4ccccc4F)CC3)ccc21,688,-6.1% (inactive),-40.8% (inactive),81.5%,-16.5% (inactive),110%,-0.594 (inactive),-3e-05 (inactive),0.0083 (inactive),5.11% (inactive),6.91% (inactive)
O=C(COc1ccc2ccccc2c1)N1CCCC1,315,-1.8% (inactive),4% (inactive),77.8%,-27.1% (inactive),97.9%,-0.28 (inactive),-1.8e-06 (inactive),0.00518 (inactive),-31.9% (inactive),-85% (inactive)
O=C(CNc1ccc(Oc2ccccc2)cc1)N1CCOCC1,622,-26.3% (inactive),2.1% (inactive),103%,-25.6% (inactive),97.4%,-0.541 (inactive),-0.000138 (inactive),0.00652 (inactive),18.1% (inactive),3.08% (inactive)
Nc1cc(CN2C(=O)c3ccccc3C2=O)cc(Cl)c1O,451,-1.8% (inactive),14.9% (inactive),100%,-74.6% (inactive),159%,-0.401 (inactive),-5.2e-05 (inactive),0.00582 (inactive),12.8% (inactive),36.4% (inactive)
Cc1cc(C)n(-c2nc3sc4c(c3c3nnc(SCC(N)=O)n23)CC(C)(C)OC4)n1,368,6.9% (inactive),-7.7% (inactive),88.2%,-4.5% (inactive),116%,-0.318 (inactive),3.6e-06 (inactive),0.00476 (inactive),6.12% (inactive),10.9% (inactive)
O=C1CN(C(=O)COC(=O)c2ccccc2NC(=O)c2ccco2)c2ccccc2N1,271,-3.3% (inactive),7.3% (inactive),108%,-31% (inactive),123%,-0.507 (inactive),-8.2e-05 (inactive),0.00572 (inactive),8.42% (inactive),-17.5% (inactive)
CCOC(=O)c1sc(NC(=O)CSc2n[nH]c(-c3ccccc3)n2)c(C#N)c1C,634,-4.4% (inactive),-7.1% (inactive),94%,106% (active),122%,-0.393 (inactive),2.8e-05 (inactive),0.00567 (inactive),7.86% (inactive),-25.2% (inactive)
CC1Cc2nc(SCC(=O)Nc3nccs3)n(C)c(=O)c2S1 (stereo not drawn),584,12% (inactive),12.8% (inactive),109%,-23.5% (inactive),111%,-0.539 (inactive),-2.7e-05 (inactive),0.00648 (inactive),11.6% (inactive),28.2% (inactive)
Cc1cc(C)nc(SCc2csc(N)n2)n1,338,-3.6% (inactive),-3.1% (inactive),81.8%,-56.8% (inactive),100%,-0.347 (inactive),-4.2e-05 (inactive),0.00565 (inactive),-0.264% (inactive),-2.76% (inactive)
Cc1cc(=O)oc2c1c(C)nn2-c1ccc(C(=O)OC(C)C)cc1,741,-2.9% (inactive),-39.6% (inactive),106%,-67.2% (inactive),106%,-0.529 (inactive),-1.2e-05 (inactive),0.00612 (inactive),8% (inactive),26.1% (inactive)
CCOc1ccc(NC(=O)Cn2nnc(-c3ccccc3F)n2)cc1,513,-2.7% (inactive),19% (inactive),88.3%,-32.4% (inactive),103%,-0.539 (inactive),2.1e-05 (inactive),0.00657 (inactive),9.14% (inactive),12.8% (inactive)
CCOC(=O)c1cc(C)sc1N1C(=O)C2C3C=CC(C3)C2C1=O (stereo not drawn),223,3.3% (inactive),-17.4% (inactive),97.5%,-37% (inactive),138%,-0.543 (inactive),-8.1e-05 (inactive),0.00512 (inactive),16.2% (inactive),15.2% (inactive)
CCOC(=O)N1CCN(CCC(=O)c2ccc(Cl)cc2)CC1,533,-10.6% (inactive),-1.1% (inactive),116%,-30.8% (inactive),69.7%,-0.611 (inactive),-3.9e-05 (inactive),0.00547 (inactive),2.5% (inactive),2.89% (inactive)
O=C(NC1CCCCC1)N(Cc1ccccc1)Cc1ccco1,482,6.5% (inactive),0.2% (inactive),90.9%,-214% (inactive),128%,-0.4 (inactive),6.8e-05 (inactive),0.00512 (inactive),-9.22% (inactive),11.3% (inactive)
O=[n+]1c2c(n([O-])c3cc(F)c(N4CCCC4)cc31)CCC2,709,-9.4% (inactive),3% (inactive),78.5%,-98.9% (inactive),123%,-0.574 (inactive),-5.8e-06 (inactive),0.00378 (inactive),0.0339% (inactive),0.593% (inactive)
COc1ccc(N2CCN(C(=O)C(OC(C)=O)c3ccccc3)CC2)cc1 (stereo not drawn),594,-4.7% (inactive),-4.8% (inactive),92.4%,-2.4% (inactive),95.4%,-0.386 (inactive),4.8e-05 (inactive),0.00658 (inactive),11.4% (inactive),11.3% (inactive)
